{"source": "PubChem BioAssay (NCI)", "note": "Compounds without any hit were thinned out: in the full panel of roughly 83,000, 20% have a hit.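 Each cell line was grown in a 96-well plate and treated with one concentration of compound for 48 hours. Values below 10 were considered active.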 A number with no mark means an inactive call. Calls of active or inactive are those of the source. Where a SMILES comes first, the peptide text is derived from it. Bridges are numbered along the chain shown (N, C = ends). [ ]: non-standard residue; d: D form. The star is where a group is joined. ξ: configuration not given here. ξNMePhe(4-NMe2) = CNC(Cc1ccc(N(C)C)cc1)C(=O)O; Picolinoyl(3-OH) = O=C(c1ncccc1O)*; ξPip(4-oxo) = O=C1CCNC(C(=O)O)C1; Phg = N[CH](C(=O)O)c1ccccc1; Abu = CC[CH](N)C(=O)O"}
{"tested_on": "OVCAR-5 ovarian", "experiment": "NCI-60 one-dose screen, 48 h (100 = growth as untreated, 0 = no growth, -100 = all killed)", "details": "10 µM", "method": "Growth inhibition of the OVCAR-5 human tumor cell line is measured as a screen for anti-cancer activity. Cells are grown in 96 well plates and exposed to the test compound for 48 hours. Compounds are tested at a single concentration, which is 10^-5 M for most compounds. The reported endpoint is percent growth (GI% or GIPRCNT), where numbers from 0 - 100% represent growth inhibition, and numbers from -100% - 0 represent cell death. For example, a value of 40 represents 60% growth inhibition. A value of 0 means no net growth occurred over the course of the experiment. A value of -40 indicates 40% of cells at the beginning of the experiment died by the end of the experiment. A value of -100 means all cells are dead at the end of the experiment.\nNCI-60 Human Tumor Cell Lines Screen was performed using the standard one-dose NCI protocol, which is described in more detail at https://dtp.cancer.gov/discovery_development/nci-60/default.htm.\nCompounds with GIPRCNT values below 10 were considered active. Activity score was based on GIPRCNT using the following formula: […]\nScore is 0 for GIPRCNT values of 100 or above, 50 for GIPRCNT values of 0, and 100 for GIPRCNT values of -100."}
{"smiles": "CC1=CC(C)(C)NC(=S)N1c1ccc(S(=O)(=O)O)c2cccc(S(=O)(=O)O)c12", "growth": "105%"}
{"smiles": "CC1CCCC(CC(N)=O)CC1", "note": "(stereo not given)", "growth": "104%"}
{"smiles": "CC(=O)c1sc2c(c1OC(=O)c1ccc(Cl)cc1Cl)c(=O)n(-c1ccccc1)c(=S)n2-c1ccccc1", "growth": "-4.64% (active)"}
{"smiles": "Cc1ccncc1C(N)=O", "growth": "138%"}
{"smiles": "Cc1c(C(=O)O)c(=O)n(-c2ccccc2)n1C", "growth": "110%"}
{"smiles": "N#Cc1ccc(NC(=O)Nc2cccc(C#N)c2)cc1", "growth": "116%"}
{"smiles": "CC(C)=NNc1ccc([N+](=O)[O-])cc1[N+](=O)[O-]", "growth": "105%"}
{"smiles": "CCCC[P+](c1ccccc1)(c1ccccc1)c1ccccc1", "growth": "62.6%"}
{"smiles": "CC1SC(N)=NC1=O", "note": "(stereo not given)", "growth": "85.9%"}
{"smiles": "O=[N+]([O-])c1ccc(-c2noc(-c3cccs3)n2)cc1", "growth": "98.5%"}
{"smiles": "CCOC(=O)c1[nH]c(C)c(C(C)=O)c1C", "growth": "88%"}
{"smiles": "CS(=O)CC1=NC(=N)N=C1CS(C)=O", "note": "(stereo not given)", "growth": "111%"}
{"smiles": "CC1(C)/C(=C\\CO)C2CCC1C2", "note": "(stereo not given)", "growth": "105%"}
{"smiles": "CCOC(=O)CSc1c([N+](=O)[O-])ncn1C", "growth": "91.8%"}
{"smiles": "CCOC(=O)C1=C(Nc2ccc(Br)cc2)C(=O)N(CC)C1", "growth": "91%"}
{"smiles": "CC(=O)Nc1ccc(NC(C)=O)c2c1C(=O)c1ccccc1C2=O", "growth": "88.4%"}
{"smiles": "O=C(O)C(O)c1ccccc1", "note": "(stereo not given)", "growth": "103%"}
{"smiles": "Cc1ccccc1C1N=C2Oc3ccccc3C=C2C(=O)N1", "note": "(stereo not given)", "growth": "17.3%"}
{"smiles": "OC1OC(COC(c2ccccc2)(c2ccccc2)c2ccccc2)C(O)C(O)C1O", "note": "(stereo not given)", "growth": "95.9%"}
{"smiles": "CCOC(=O)c1cc2cccc(OC)c2oc1=O", "growth": "114%"}
{"smiles": "CCOc1ccc(I)cc1", "growth": "94%"}
{"smiles": "O=C1C[C@H](c2ccccc2)[C@H](c2ccccc2)C1", "growth": "95.8%"}
{"smiles": "c1ccc(Cc2ccccc2)cc1", "growth": "99.3%"}
{"smiles": "COc1cc(C(=O)N/N=C/c2cccc([N+](=O)[O-])c2)cc(OC)c1OC", "growth": "83.7%"}
{"smiles": "CCC1NC(=O)C(NC(=O)c2ncccc2O)C(C)OC(=O)C(c2ccccc2)NC(=O)C2CC(=O)CCN2C(=O)C(Cc2ccc(N(C)C)cc2)N(C)C(=O)C2CCCN2C1=O", "note": "(stereo not given) (tested in a mixture with another compound) ({Picolinoyl(3-OH)}-T[Abu]P[ξNMePhe(4-NMe2)][ξPip(4-oxo)][Phg]; ester 1-C; configuration not given here)", "growth": "-21.3% (active)"}
{"smiles": "O=C(/C(=N/O)c1ccccc1)c1ccccc1", "growth": "111%"}
{"smiles": "CCOC(=O)C(=O)C=P(c1ccccc1)(c1ccccc1)c1ccccc1", "growth": "101%"}
{"smiles": "O=C(O)CCCC(=O)O", "growth": "104%"}
{"smiles": "O=C(O)[C@@H]1[C@H]2C[C@H]3c4[nH]c5ccccc5c4CCN3C[C@@H]2CC[C@@H]1O", "growth": "105%"}
{"smiles": "COc1ccc(C(=O)C(Br)C(Br)C(=O)O)cc1", "note": "(stereo not given)", "growth": "101%"}
{"smiles": "COc1cc(/C=N\\Nc2ccccc2)ccc1OC(=O)c1ccccc1", "growth": "64.4%"}
{"smiles": "Cc1cccc(CO)c1", "growth": "107%"}
{"smiles": "O=C(O)c1cc([N+](=O)[O-])ccc1Cl", "growth": "104%"}
{"smiles": "CC(=O)N(C)c1ccc([N+](=O)[O-])cc1", "growth": "91.8%"}
{"smiles": "O=[N+]([O-])c1ccc(CO)cc1", "growth": "105%"}
{"smiles": "NCCC(=O)c1ccc(Cl)cc1", "growth": "118%"}
{"smiles": "COc1cc2c(cc1O)CC[C@@H]1C2CC[C@@]2(C)C1CC[C@@H]2O", "note": "(stereo not given in full)", "growth": "-41.5% (active)"}
{"smiles": "Cc1cc(NC(=O)CSCC(=O)O)no1", "growth": "99.6%"}
{"smiles": "COc1cc2c3cc1Oc1c(OC)c(OC)cc4c1C(Cc1ccc(O)c(c1)Oc1ccc(cc1)CC3N(C)CC2)N(C)CC4", "note": "(stereo not given)", "growth": "-0.193% (active)"}
{"smiles": "CC(=O)OCCC(C)CCC=C(C)C", "note": "(stereo not given)", "growth": "102%"}
